Growth data for 25 compounds are collected here from PubChem BioAssay (NCI).

Among the test systems are T-47D breast; BT-549 breast; SW-620 colon; MCF7 breast; HCT-116 colon; HCC-2998 colon; KM12 colon; MDA-MB-435 melanoma.
What all share (assay): NCI-60 one-dose screen, 48 h (100 = growth as untreated, 0 = no growth, -100 = all killed)
Holding throughout (conditions): 10 µM unless noted

Each structure is given as a SMILES string. This is part of a sample that, as a whole, favours compounds with a hit. Of some 83,000 tested, about 20% had one in any assay.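 Cells were grown in 96-well plates and exposed to the test compound at a single concentration for 48 hours; results are reported as percent growth, with values below 10 considered active.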 A number with no mark means an inactive call. Calls of active or inactive are those of the source.

Take `O=c1c2cccc3c(Nc4ccc(F)cc4)ccc(c32)c2nc3ccccc3n12`: the growth was 23.4% with T-47D breast; 87.5% in the assay with BT-549 breast; 88% with SW-620 colon; 10.1% with MCF7 breast; 93.9% with HCT-116 colon; 76.1% in the assay on HCC-2998 colon. Moreover, in the assay with KM12 colon, the growth is 74.4%.
In the case of `COc1ccc(-c2cn[nH]c2-c2cc(OC)c3c(c2)OCCO3)cc1`, the growth in the assay with T-47D breast was 49.5%; in the assay with BT-549 breast it was 53.3%; with SW-620 colon, 25.5%; in the assay on MCF7 breast it was 19.6%; in the assay on HCT-116 colon it was 10.5%; with HCC-2998 colon, 25.3%. In the assay with KM12 colon, the growth is 3.46% (active).
`Clc1nc(Cl)c2ncn(C/C=C/Cn3cnc4c(Cl)nc(Cl)nc43)c2n1`: the growth is 38.2% in the assay on T-47D breast; -33.3% (active) in the assay with BT-549 breast; 45% in the assay with SW-620 colon; 38.3% in the assay with MCF7 breast; 33.3% with HCT-116 colon; 78.7% in the assay on KM12 colon.
For `CCOC(=O)c1cc(/C(=N\O)c2cc(OC)c(OC)c(OC)c2)n2c(C)cccc12`, the growth in the assay on T-47D breast is 27.7%; with MDA-MB-435 melanoma, -10.2% (active); with SW-620 colon, 23.3%; with MCF7 breast, 17.1%; in the assay on HCT-116 colon, 27.2%; with HCC-2998 colon, 70.8%. Also, the growth with KM12 colon is 27.9%.
With `O=S(=O)(c1ccccc1)n1ccc(-c2ccc3c(c2)CCO3)n1`, the growth was 68.8% in the assay with T-47D breast; 104% in the assay with MDA-MB-435 melanoma; 93.6% in the assay on SW-620 colon; 83.2% in the assay on MCF7 breast; 89.1% in the assay with HCT-116 colon; 90.8% with HCC-2998 colon.
Turning to `OC1CC2c3ccccc3C1c1ccccc12` (centres undefined), the growth is 111% in the assay on T-47D breast; 107% with MDA-MB-435 melanoma; 108% with SW-620 colon; 98.8% in the assay on MCF7 breast; 103% with HCT-116 colon; 108% with HCC-2998 colon. Further, in the assay on KM12 colon, the growth was 107%.
As for `COc1ccc(OC)c(-c2ccc(-c3ccccc3N)c3[nH]c4ccccc4c23)c1`, the growth in the assay on T-47D breast is 62.8%; in the assay with BT-549 breast it was 72.5%; in the assay with MCF7 breast, 69.8%; in the assay on HCT-116 colon it was 61.6%; in the assay on KM12 colon, 72.9%.
Consider `O=C(C[N+](=O)[O-])c1ccc(Cl)cc1`, for which the growth was 113% in the assay on T-47D breast; 114% in the assay with MDA-MB-435 melanoma; 106% in the assay on SW-620 colon; 100% with MCF7 breast; 101% in the assay on HCT-116 colon; 110% in the assay on HCC-2998 colon. Moreover, the growth in the assay on KM12 colon was 109%.
As to `O=C(O)C(=Cc1c2ccccc2cc2ccccc12)C(=O)O`, the growth in the assay on T-47D breast was 90.5%; with MDA-MB-435 melanoma, 109%; in the assay on SW-620 colon, 105%; in the assay with MCF7 breast it was 97.5%; in the assay with HCT-116 colon, 97.7%; in the assay with HCC-2998 colon, 100%. In addition, in the assay with KM12 colon, the growth was 109%.
Regarding `O=C(c1c[nH]c2ccccc12)C(Sc1nc2ccccc2c(=O)[nH]1)c1ccccc1` (centres undefined), the growth in the assay on T-47D breast was 81%; in the assay with BT-549 breast it was 87.2%; in the assay on SW-620 colon it was 110%; in the assay on MCF7 breast, 101%; with HCT-116 colon, 95.1%; in the assay on HCC-2998 colon, 112%. Also, the growth with KM12 colon is 106%.
As to `Cc1cc(C)c(S(=O)(=O)N2CCN(c3cc4c(cc3F)c(=O)c(C(=O)O)cn4C3CC3)CC2)c(C)c1`, the growth with T-47D breast is 62.9%; in the assay on BT-549 breast, 77.3%; in the assay with SW-620 colon it was 79.8%; in the assay on MCF7 breast, 54%; in the assay with HCT-116 colon, 32.2%; in the assay on HCC-2998 colon, 47.7%. Also, in the assay with KM12 colon, the growth was 60.7%.
Turning to `NC(N)=NC(N)=Nc1ccccc1-c1ccccc1`, the growth in the assay on T-47D breast was 108%; in the assay on BT-549 breast it was 131%; with HCT-116 colon, 102%; in the assay on HCC-2998 colon, 105%; in the assay on KM12 colon it was 107%.
As for `Cc1cc(C(=O)O)c(N)c(C)n1`, the growth with T-47D breast was 112%; with BT-549 breast, 106%; in the assay on SW-620 colon it was 106%; in the assay with MCF7 breast it was 93.6%; with HCT-116 colon, 102%; in the assay with HCC-2998 colon, 111%. In addition, the growth in the assay on KM12 colon is 110%.
As to `COc1ccc2c(c1)C(C)Cc1c(N(C)C)ncnc1N2C` (centres undefined), the growth is 34.7% in the assay with T-47D breast; -5.79% (active) with MDA-MB-435 melanoma; 21.4% with SW-620 colon; 19.5% in the assay with MCF7 breast; 23.7% in the assay with HCT-116 colon; 74.6% with HCC-2998 colon. For the same compound, in the assay with KM12 colon, the growth is 23.6%.
As to `CCC(c1ccc(OC)cc1)C(CC)c1ccc(OCC[N+](C)(C)C)cc1` (centres undefined), the growth with T-47D breast was 62.7%; in the assay with BT-549 breast it was 57.2%; with MCF7 breast, 56.9%; in the assay on HCT-116 colon it was 89.6%; with HCC-2998 colon, 39.3%; in the assay with KM12 colon, 49.4%.
On to `CC(C)CCN(CCCNc1c2c(nc3ccccc13)CCCC2)CCC(C)C`, for which the growth in the assay with T-47D breast is 98.8%; with BT-549 breast it was 91.3%; in the assay on MCF7 breast, 69.9%; in the assay on HCT-116 colon it was 63.7%; in the assay on HCC-2998 colon, 69.7%; in the assay on KM12 colon, 105%.
On to `CC(=O)Nc1ccc(S(=O)(=O)N2C(=O)CCC2C(=O)Nc2ccccc2)cc1` (centres undefined), for which the growth with T-47D breast is 17.6%; in the assay on MDA-MB-435 melanoma, 27.7%; in the assay with SW-620 colon, 30.2%; in the assay on MCF7 breast, 19.2%; in the assay on HCT-116 colon it was 26.5%; with HCC-2998 colon, 30.5%. Moreover, the growth with KM12 colon was 12.4%.
`Nc1c(C(=O)Nc2cccc(C(F)(F)F)c2)sc2nc3c(cc12)C(O)CCC3` (centres undefined): the growth was 17% with T-47D breast; 52.9% in the assay on BT-549 breast; 33.1% in the assay with SW-620 colon; 10.2% in the assay on MCF7 breast; 35.2% in the assay with HCT-116 colon; 78.8% with HCC-2998 colon. Further, the growth in the assay on KM12 colon was 18.1%.
For the compound `COc1ccc(C2CC(=O)Nc3c2c(C)nn3-c2nc3ccccc3[nH]2)cc1OC` (centres undefined), the growth was 65.7% with T-47D breast; 75.5% in the assay on BT-549 breast; 78.3% in the assay on SW-620 colon; 46.4% with MCF7 breast; 17.4% in the assay on HCT-116 colon; 82.6% with KM12 colon.
Consider `COc1ccc(-c2nc(-c3ccccc3)c(-c3ccccc3)n2C2CC2)cc1OC1CCCCC1`, for which the growth in the assay with T-47D breast was 58.4%; in the assay on BT-549 breast it was 97.3%; in the assay on SW-620 colon, 58.2%; in the assay with MCF7 breast, 52%; in the assay with HCT-116 colon, 38.8%; in the assay on HCC-2998 colon, 83.2%. Further, the growth in the assay with KM12 colon was 62.2%.
`CCC(=O)Oc1cc(/C=C/C(=O)O[C@H]2C[C@H]3CN4CCc5c([nH]c6cc(OC)ccc56)[C@@H]4C[C@@H]3[C@@H](C(=O)OC)[C@@H]2OC)ccc1OC`: the growth is 60.6% in the assay on T-47D breast; 67.1% in the assay on MDA-MB-435 melanoma; 83% in the assay on SW-620 colon; 48.2% in the assay with MCF7 breast; 53.3% in the assay on HCT-116 colon; 115% with HCC-2998 colon. For the same compound, in the assay on KM12 colon, the growth is 95.3%.
For the compound `O=C1C2=C(C(=O)c3c(O)ccc(O)c31)N(c1cccnc1)Cc1ccccc1O2`, the growth was -28.4% (active) with T-47D breast; -54.1% (active) in the assay with BT-549 breast; -45.9% (active) in the assay with SW-620 colon; -18% (active) with MCF7 breast; -71% (active) with HCT-116 colon; -31.2% (active) with HCC-2998 colon. Further, the growth in the assay with KM12 colon is -4.03% (active).
On to `COc1ncc(-c2ccc3ncnc(Nc4cccc(Cl)c4)c3c2)cc1N(S(C)(=O)=O)S(C)(=O)=O`, for which the growth was 18.5% in the assay with T-47D breast; 77.7% in the assay with MDA-MB-435 melanoma; 75.7% in the assay with SW-620 colon; 27.7% with MCF7 breast; 81.2% in the assay on HCT-116 colon; 76.4% in the assay on HCC-2998 colon. The growth in the assay on KM12 colon is 81.1%.
As for `C/C1=C\CCC2(C)OC2CC2CCC(C)(O)C(CC1)C2(C)C` (centres undefined), the growth in the assay on T-47D breast was 91.7%; in the assay with BT-549 breast, 49.8%; in the assay on SW-620 colon it was 97.1%; with MCF7 breast, 102%; in the assay with HCT-116 colon it was 98.6%; in the assay with KM12 colon, 108%.
Consider `CC(Br)C(O)c1cc2c(cc1Br)OCO2` (centres undefined), for which the growth was 100% with T-47D breast; 96.6% in the assay with BT-549 breast; 104% in the assay with SW-620 colon; 93% in the assay with MCF7 breast; 111% in the assay on HCC-2998 colon; 108% in the assay on KM12 colon.
